# Laboratory results from PubChem BioAssay AID686978 (National Center for Advancing Translational Sciences (NCATS), 2013).
# In all, about 420,000 compounds went through this assay and about 64,000 (15%) were called active. Another 27% or so got no clear call; they are omitted. Only a sample is shown. A number with no mark means an inactive call. The call rests on the fitted dose curve; in most records, active means well fitted inhibition curve with a large enough effect; inconclusive means small, poorly fitted or top-dose-only effect; inactive means flat fitted curve, though single readings scatter.
# Test: qHTS for Inhibitors of human tyrosyl-DNA phosphodiesterase 1 (TDP1): qHTS in cells in absence of CPT; further: nearly all actives have a fitted effect of over 55% in size
# Details: DT40 Tdp1-/- hTDP1 cells, no CPT, ATP luminescence, 48 h; activity change, negative = growth inhibition: at 46.2 µM (top of the series)
# Outline: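 Chicken DT40 Tdp1-/- cells complemented with human TDP1, screened without camptothecin (DMSO vehicle only), 400 cells/well. Compounds pin-transferred, cells incubated at 37 °C for at least 48 hr. Growth read as ATP-dependent luminescence (CellTiter-Glo, 30 min at RT).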
# On the % scale 0 is the no-effect control and ±100 the full control effect; potency means the concentration at half of the fitted maximal effect.
SMILES,"activity change, negative = growth inhibition [%]",Potency
CCOC(=O)c1cc2n(c1N)-c1ccccc1C2=O,-18.9,
CC(=O)N1CCN(C(=O)c2cccc(S(=O)(=O)Nc3ccc(C)cc3)c2)CC1,-4.18,
COc1cc(C(=O)NN(CCC#N)C2=NS(=O)(=O)c3ccccc32)cc(OC)c1OC,2.78,
CC(C)n1c(O)c(N=Nc2ccccn2)c2ccccc21,-8.18,
Cc1ccc(C(=O)NNC(=O)c2cccs2)cc1,-20,
CC(OC(=O)c1cc2ccccc2[nH]1)C(=O)N(C)c1ccccc1 (configuration not stated),-21.1,
CC(C)C(c1nnnn1Cc1ccccc1)N1CCC(C(N)=O)CC1 (configuration not stated),6.13,
S=C(Cc1ccc(Cl)cc1)N1CCOCC1,-3.23,
C=CCn1c(CCNC(=O)c2ccccc2F)nnc1SCC(=O)Nc1ccc(OC)cc1,-22.4,
C=CCn1c(=N)n(CC(O)COc2ccc(OC)cc2)c2ccccc21 (configuration not stated),,20.6 µM (active)
CCCOc1ccccc1C1CC(=O)Nc2cc3c(cc21)OCO3 (configuration not stated),,1.84 µM (active)
O=C(/C=C/c1ccco1)NC(=S)Nc1ccccc1Br,-12.9,
CN(CC(=O)Nc1ccc(N2CCOCC2)cc1)CC(=O)Nc1ccccc1[N+](=O)[O-],-5.19,
Cc1cc(C)c(S(=O)(=O)c2ccccc2)c(OC(=O)c2c(F)cccc2Cl)n1,-16.8,
CCCCC[C@@H]1C=C(C(=O)OCC)[C@H](c2ccccc2)N1S(=O)(=O)c1ccc(C)cc1,,10.3 µM (active)
COc1cc(C(=O)N2CCC(c3ccncc3)CC2)cc(OC)c1OC,-23.6,
COc1ccc(NC(=O)N2CCCC(C(=O)Nc3ccccc3OC)C2)cc1 (configuration not stated),-1.09,
CC(C)c1c(O)nc(SCCOc2ccc(Cl)cc2)[nH]c1=O,-29.7,
CN(c1ccc(OCC(=O)O)cc1)S(=O)(=O)c1ccc2ccccc2c1,-8.74,
C#CCN(N(C)c1ncc(C(F)(F)F)cc1Cl)S(=O)(=O)c1ccc2ccccc2c1,-19.9,
O=C(NCC1CCCO1)c1cc2c(s1)CCCC2 (configuration not stated),6.28,
CCNCCC(=O)N1c2ccccc2Sc2ccc(NC(=O)OCC)cc21,,13 µM (active)
CN(Cc1ccccc1)C(=O)c1cn(C)c2ccc(S(=O)(=O)N3CCCCC3)cc2c1=O,0.261,

SMILES,"activity change, negative = growth inhibition [%]",Potency
Cc1ccc(OCC(=O)OCc2cc(=O)n3nc(C4CC4)sc3n2)cc1C,0.484,
O=C(O)c1cnn2c(C(F)(F)F)cc(-c3ccccc3)nc12,-14.2,
Cc1cc(S(=O)(=O)Nc2ccc(C(=O)NCC(c3ccco3)N3CCCC3)cc2)ccc1F (configuration not stated),-1.96,
O=c1c2cc(Br)ccc2nc(-c2cccc(Cl)c2)n1O,,23.1 µM (active)
CCn1nc(C(=O)OCC(=O)N2c3ccccc3CC2C)c2ccccc2c1=O (configuration not stated),-7.1,
COc1ccc(C(C#N)(CC(=O)O)c2cnccn2)cc1OC (configuration not stated),2,
CC[C@]12c3[nH]c4cc(CCC(=O)N(C)C)ccc4c3CCN1C(=O)[C@@H](CC(=O)NCc1ccco1)C[C@@H]2C(=O)N1CCN(C(=O)c2ccco2)CC1,-10.2,
Cc1ccc(S(=O)(=O)Nc2nc3ccccc3s2)cc1[N+](=O)[O-],-10.3,
CCC(=O)Nc1c(C(=O)N2CCN(c3ccc(F)cc3)CC2)oc2ccccc12,,25.9 µM (active)
COc1ccccc1NC(=O)c1oc2ccccc2c1NC(=O)C(C)C,,16.4 µM (active)
CN(C)CCCNC(=S)NCc1ccc(Cl)cc1,0.949,
COc1ccccc1CNC(=O)CCCN1C(=O)NC2(CCCC2)C1=O,-6.56,
CCC1CCCCN1C(=S)Nc1ccc(C(C)=O)cc1 (configuration not stated),-28,
COC(=O)c1ccc2c(=O)n(CC3CCCO3)c(=S)[nH]c2c1 (configuration not stated),-7.54,
CCc1ccc(CNC(=O)C2CCN(c3nn4cc(-c5ccc(F)cc5)nc4s3)CC2)cc1,-16.1,
COc1cc(/C=C2/C(=O)NN(c3ccc(F)cc3)C2=O)cc([N+](=O)[O-])c1O,-2.19,
Cc1ccc(C(=O)COc2cccc(NC(=O)c3ccco3)c2)cc1,,20.6 µM (active)
COc1ccc(CCNS(=O)(=O)c2cn(C)nc2C)cc1,21.6,
CC(=O)C[C@@H]1OC[C@H](C)N1S(=O)(=O)c1ccc(C)cc1,1.6,
CCCCCC(=O)N1CCN(S(=O)(=O)c2ccc3c(c2)OCCCO3)CC1,-29,
CCCn1c(=N)n(CC(O)COc2ccccc2OC)c2ccccc21 (configuration not stated),,7.31 µM (active)
O=S(=O)(NCCc1csc(-c2ccccc2)n1)c1cccnc1,-6.09,
CCN(CCCNC(=O)c1c(C)oc2ncn(CC(C)C)c(=O)c12)Cc1ccccc1,-17.9,

SMILES,"activity change, negative = growth inhibition [%]",Potency
CC(=O)NC12CC3CC(C1)CC(C(=O)N1CCN(C(=O)c4ccco4)CC1)(C3)C2,22.3,
COC(=O)c1cc(C(=O)OCC(=O)Nc2cc(C)on2)cc([N+](=O)[O-])c1,0.11,
CCCCn1c(N)c(N(CC)C(=O)c2ccccc2C(F)(F)F)c(=O)[nH]c1=O,3.68,
Clc1ccccc1-c1cc(COc2ccc3ccccc3c2)no1,-29.6,
O=C1CC(c2ccccc2)=NN1c1ccc([N+](=O)[O-])cc1,,16.4 µM (active)
Cc1ccccc1CSc1nnc(-c2ccccn2)n1N,-17.6,
CCOc1ccc(N(CC(=O)Nc2cccc(OC)c2)S(C)(=O)=O)cc1,9.81,
Cc1ccc(Cl)cc1NC(=O)C(C)n1nnc2sc(-c3ccccc3)cc2c1=O (configuration not stated),-17.6,
CC1(C)OC(=O)C2=C(CC(c3ccccc3)OC2CCc2ccccc2)O1 (configuration not stated),,23.1 µM (active)
Cc1ccc(C(=O)Nc2ccccc2-c2ccccc2)cc1S(=O)(=O)Nc1ccccc1,,14.6 µM (active)
CC(=O)Nc1cccc(-c2ccnc3c2CC(C)(C(=O)NCc2ccco2)O3)c1 (configuration not stated),,2.91 µM (active)
ClC1(Cl)CC1CSc1ncn[nH]1 (configuration not stated),12.6,
c1ccc(C2=Nc3cccc4cccc(c34)N2)cc1,,11.6 µM (active)
CCN(CC)S(=O)(=O)c1ccc2[nH]c(=O)cc(C(=O)N(C)C3CCS(=O)(=O)C3)c2c1 (configuration not stated),14.9,
CC1Cc2cc(S(=O)(=O)CCC(=O)Nc3ccc(F)c(Cl)c3)ccc2N1C(=O)C1CC1 (configuration not stated),,10.3 µM (active)
Cc1cc(=O)n2nc(N3CCCC(C(=O)NCc4ccc(Cl)cc4)C3)sc2n1 (configuration not stated),-14.3,
Cc1cc2nnc(SCC(=O)N3CCN(c4ccccc4)CC3)n2c(N)n1,-5.96,
CC(C)c1cc(C(=O)O)on1,,inactive
Cc1ccc(C(=O)OCC(=O)NCc2ccc3c(c2)OCO3)s1,-5.24,
COc1ccc(C)cc1NC(=O)CCCN1C(=O)NC(C)(C)C1=O,7.84,
Oc1ccc2c(c1)OCC1c3cc4c(cc3OC21)OCO4 (configuration not stated),1.62,
